According to article PMC7862700, “An all-to-all approach to the identification of sequence-specific readers for epigenetic DNA modifications on cytosine”:

Columns and labels:
Test in all cases: DAPPL (digital affinity profiling via proximity ligation, sequencing); 10 mM Tris-HCl pH 7.5, 50 mM NaCl, 1 mM DTT, 4% glycerol, room temperature, 30 min; GST-TFs on glutathione beads, 16-mer random dsDNA library, 0.1% formaldehyde crosslink after washing; high values mean tight binding
FLI1 = target: T1, FLI1 (Homo sapiens, UniProt Q01543 1-452); conditions: protein: recombinant; tags: N-terminal GST; dsDNA, one strand shown
T1 sequence: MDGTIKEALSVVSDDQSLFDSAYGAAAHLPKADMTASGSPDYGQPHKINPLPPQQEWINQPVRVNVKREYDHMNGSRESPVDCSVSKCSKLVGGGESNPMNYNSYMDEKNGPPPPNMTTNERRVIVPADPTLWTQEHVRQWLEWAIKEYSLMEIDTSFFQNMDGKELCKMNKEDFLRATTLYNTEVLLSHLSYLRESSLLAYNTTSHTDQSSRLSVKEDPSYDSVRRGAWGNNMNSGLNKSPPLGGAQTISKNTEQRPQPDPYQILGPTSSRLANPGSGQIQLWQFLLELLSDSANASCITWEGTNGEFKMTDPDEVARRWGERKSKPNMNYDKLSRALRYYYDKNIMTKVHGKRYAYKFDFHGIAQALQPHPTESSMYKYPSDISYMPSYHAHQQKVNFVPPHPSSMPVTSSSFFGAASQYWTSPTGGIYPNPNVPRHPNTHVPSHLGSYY
How it was run: (§1)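 Human transcription factors were made in yeast as GST fusions, captured on glutathione beads and barcoded with DNA. With a tag-only sample included, the pool was incubated with 200 nmole of a random double-stranded 16-mer DNA library in Tris/NaCl/DTT/glycerol buffer at room temperature for 30 min, then crosslinked with 0.1% formaldehyde after washing, ligated by proximity, amplified and sequenced. For binding signal, each hexamer's read frequency for a factor is divided by its frequency for the tag-only sample.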

ELK1 = target: T2, ELK1 (Homo sapiens, UniProt P19419 1-428); conditions: protein: recombinant; tags: N-terminal GST; dsDNA, one strand shown
T2 sequence: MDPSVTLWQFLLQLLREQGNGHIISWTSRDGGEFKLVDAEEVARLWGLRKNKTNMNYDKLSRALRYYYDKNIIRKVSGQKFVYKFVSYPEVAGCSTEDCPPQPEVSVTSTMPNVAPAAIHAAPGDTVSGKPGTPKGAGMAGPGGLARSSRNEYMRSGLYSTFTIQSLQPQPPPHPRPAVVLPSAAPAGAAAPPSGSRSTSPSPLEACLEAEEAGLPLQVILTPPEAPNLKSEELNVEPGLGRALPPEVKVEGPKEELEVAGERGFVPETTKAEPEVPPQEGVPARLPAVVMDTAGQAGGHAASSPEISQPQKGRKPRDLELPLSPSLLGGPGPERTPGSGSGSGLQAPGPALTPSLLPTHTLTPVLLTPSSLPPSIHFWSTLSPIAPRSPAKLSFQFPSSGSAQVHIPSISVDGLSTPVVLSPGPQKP
How it was run: as §1

GABPA = target: T3, GABPA (Homo sapiens, UniProt Q06546 1-454); conditions: protein: recombinant; tags: N-terminal GST; dsDNA, one strand shown
T3 sequence: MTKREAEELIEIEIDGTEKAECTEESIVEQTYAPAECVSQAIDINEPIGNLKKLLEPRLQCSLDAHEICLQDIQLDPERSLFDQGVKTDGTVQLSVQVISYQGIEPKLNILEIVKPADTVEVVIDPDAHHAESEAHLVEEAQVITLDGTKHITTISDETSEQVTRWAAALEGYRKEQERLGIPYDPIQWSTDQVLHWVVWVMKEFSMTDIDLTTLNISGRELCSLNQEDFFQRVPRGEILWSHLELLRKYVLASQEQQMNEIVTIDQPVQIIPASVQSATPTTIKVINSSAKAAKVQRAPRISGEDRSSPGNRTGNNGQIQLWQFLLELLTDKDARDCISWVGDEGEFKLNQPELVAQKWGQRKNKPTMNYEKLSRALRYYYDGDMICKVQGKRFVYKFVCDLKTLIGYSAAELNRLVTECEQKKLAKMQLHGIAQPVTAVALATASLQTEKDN
How it was run: as §1

ERG = target: T4, ERG (Homo sapiens, UniProt P11308 1-479); conditions: protein: recombinant; tags: N-terminal GST; dsDNA, one strand shown
T4 sequence: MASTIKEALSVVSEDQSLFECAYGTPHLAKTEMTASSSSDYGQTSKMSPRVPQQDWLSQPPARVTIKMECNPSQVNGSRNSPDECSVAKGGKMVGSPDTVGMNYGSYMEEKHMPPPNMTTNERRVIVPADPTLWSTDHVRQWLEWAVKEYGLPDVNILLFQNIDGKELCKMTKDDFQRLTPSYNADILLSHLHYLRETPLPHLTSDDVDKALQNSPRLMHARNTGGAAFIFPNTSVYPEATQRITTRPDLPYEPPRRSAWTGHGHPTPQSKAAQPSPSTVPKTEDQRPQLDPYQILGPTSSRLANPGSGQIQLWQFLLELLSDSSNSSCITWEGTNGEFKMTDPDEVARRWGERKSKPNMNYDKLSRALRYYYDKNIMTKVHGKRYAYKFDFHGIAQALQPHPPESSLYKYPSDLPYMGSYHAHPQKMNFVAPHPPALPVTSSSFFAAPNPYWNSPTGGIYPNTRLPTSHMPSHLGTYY
How it was run: as §1

ELF1 = ELF1 (Homo sapiens, UniProt P32519 1-619); conditions: protein: recombinant; tags: N-terminal GST; dsDNA, one strand shown
How it was run: as §1

EHF = target: T5, EHF (Homo sapiens, UniProt Q9NZC4 1-300); conditions: protein: recombinant; tags: N-terminal GST; dsDNA, one strand shown
T5 sequence: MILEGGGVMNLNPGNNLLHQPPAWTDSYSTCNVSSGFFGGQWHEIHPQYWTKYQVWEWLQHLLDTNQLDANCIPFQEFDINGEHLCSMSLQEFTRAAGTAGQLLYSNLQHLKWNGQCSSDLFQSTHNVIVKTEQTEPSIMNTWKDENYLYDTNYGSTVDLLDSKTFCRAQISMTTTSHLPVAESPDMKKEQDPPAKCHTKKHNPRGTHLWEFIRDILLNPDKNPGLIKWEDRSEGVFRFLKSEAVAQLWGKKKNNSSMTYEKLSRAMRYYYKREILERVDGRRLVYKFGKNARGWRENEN
How it was run: as §1

SPI1 = SPI1 (Homo sapiens, UniProt P17947 1-270); conditions: protein: recombinant; tags: N-terminal GST; dsDNA, one strand shown
How it was run: as §1

ELK3 = target: T6, ELK3 (Homo sapiens, UniProt P41970 1-407); conditions: protein: recombinant; tags: N-terminal GST; dsDNA, one strand shown
T6 sequence: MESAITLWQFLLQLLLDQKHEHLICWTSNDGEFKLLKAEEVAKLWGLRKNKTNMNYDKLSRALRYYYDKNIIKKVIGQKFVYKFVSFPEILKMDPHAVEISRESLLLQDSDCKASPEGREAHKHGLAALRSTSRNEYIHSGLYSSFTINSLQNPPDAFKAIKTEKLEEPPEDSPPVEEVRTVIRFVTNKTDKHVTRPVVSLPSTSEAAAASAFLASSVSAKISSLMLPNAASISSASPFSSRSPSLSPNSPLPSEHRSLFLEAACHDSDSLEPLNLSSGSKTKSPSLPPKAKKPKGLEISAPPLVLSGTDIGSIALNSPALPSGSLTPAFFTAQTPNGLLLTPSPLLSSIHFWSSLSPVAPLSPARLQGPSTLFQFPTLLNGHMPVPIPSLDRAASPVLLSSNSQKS
How it was run: as §1

FEV = target: T7, FEV (Homo sapiens, UniProt Q99581 1-238); conditions: protein: recombinant; tags: N-terminal GST; dsDNA, one strand shown
T7 sequence: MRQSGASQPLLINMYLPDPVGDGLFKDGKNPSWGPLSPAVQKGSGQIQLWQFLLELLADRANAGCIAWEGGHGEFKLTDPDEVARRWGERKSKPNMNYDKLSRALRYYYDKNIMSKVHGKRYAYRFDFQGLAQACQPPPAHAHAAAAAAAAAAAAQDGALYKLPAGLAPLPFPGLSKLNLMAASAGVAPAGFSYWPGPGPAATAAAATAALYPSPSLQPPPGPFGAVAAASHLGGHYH
How it was run: as §1

ETV5 = ETV5 (Homo sapiens, UniProt P41161 1-510); conditions: protein: recombinant; tags: N-terminal GST; dsDNA, one strand shown
How it was run: as §1

HSF1 = HSF1 (Homo sapiens, UniProt Q00613 1-529); conditions: protein: recombinant; tags: N-terminal GST; chain copies: 3; dsDNA, one strand shown
How it was run: as §1

SPIC = target: T8, SPIC (Homo sapiens, UniProt Q8N5J4 1-248); conditions: protein: recombinant; tags: N-terminal GST; dsDNA, one strand shown
T8 sequence: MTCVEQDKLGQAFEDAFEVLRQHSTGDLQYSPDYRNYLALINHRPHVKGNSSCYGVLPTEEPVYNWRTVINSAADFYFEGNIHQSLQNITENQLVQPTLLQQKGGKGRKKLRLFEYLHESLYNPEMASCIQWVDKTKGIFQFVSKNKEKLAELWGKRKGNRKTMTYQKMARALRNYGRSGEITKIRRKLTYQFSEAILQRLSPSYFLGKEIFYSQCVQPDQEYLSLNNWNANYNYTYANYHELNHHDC
How it was run: as §1

ELF4 = ELF4 (Homo sapiens, UniProt Q99607 1-663); conditions: protein: recombinant; tags: N-terminal GST; dsDNA, one strand shown
How it was run: as §1

ELK4 = target: T9, ELK4 (Homo sapiens, UniProt P28324-2 1-405); conditions: protein: recombinant; tags: N-terminal GST; dsDNA, one strand shown
T9 sequence: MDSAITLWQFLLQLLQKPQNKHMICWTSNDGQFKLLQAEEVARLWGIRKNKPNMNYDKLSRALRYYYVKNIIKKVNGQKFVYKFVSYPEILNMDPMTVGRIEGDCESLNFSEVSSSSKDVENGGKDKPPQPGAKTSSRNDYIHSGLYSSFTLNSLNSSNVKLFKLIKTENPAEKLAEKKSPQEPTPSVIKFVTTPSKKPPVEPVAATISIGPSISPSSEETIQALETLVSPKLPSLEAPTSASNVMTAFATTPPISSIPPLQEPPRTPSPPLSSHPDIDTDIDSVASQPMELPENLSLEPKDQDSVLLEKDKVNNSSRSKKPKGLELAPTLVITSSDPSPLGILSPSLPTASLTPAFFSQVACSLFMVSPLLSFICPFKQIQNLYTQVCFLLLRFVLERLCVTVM
How it was run: as §1

ETV2 = target: T10, ETV2 (Homo sapiens, UniProt O00321 1-342); conditions: protein: recombinant; tags: N-terminal GST; dsDNA, one strand shown
T10 sequence: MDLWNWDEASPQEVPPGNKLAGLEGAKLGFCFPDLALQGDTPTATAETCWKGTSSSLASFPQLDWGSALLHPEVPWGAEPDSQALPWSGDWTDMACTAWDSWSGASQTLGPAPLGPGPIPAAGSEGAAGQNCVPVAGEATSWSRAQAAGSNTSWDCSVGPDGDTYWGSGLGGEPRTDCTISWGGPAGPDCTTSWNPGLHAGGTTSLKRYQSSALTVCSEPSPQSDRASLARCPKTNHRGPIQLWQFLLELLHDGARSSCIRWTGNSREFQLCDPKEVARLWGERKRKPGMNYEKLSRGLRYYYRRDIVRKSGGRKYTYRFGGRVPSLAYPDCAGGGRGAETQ
How it was run: as §1

ELF3 = target: T11, ELF3 (Homo sapiens, UniProt P78545 1-371); conditions: protein: recombinant; tags: N-terminal GST; dsDNA, one strand shown
T11 sequence: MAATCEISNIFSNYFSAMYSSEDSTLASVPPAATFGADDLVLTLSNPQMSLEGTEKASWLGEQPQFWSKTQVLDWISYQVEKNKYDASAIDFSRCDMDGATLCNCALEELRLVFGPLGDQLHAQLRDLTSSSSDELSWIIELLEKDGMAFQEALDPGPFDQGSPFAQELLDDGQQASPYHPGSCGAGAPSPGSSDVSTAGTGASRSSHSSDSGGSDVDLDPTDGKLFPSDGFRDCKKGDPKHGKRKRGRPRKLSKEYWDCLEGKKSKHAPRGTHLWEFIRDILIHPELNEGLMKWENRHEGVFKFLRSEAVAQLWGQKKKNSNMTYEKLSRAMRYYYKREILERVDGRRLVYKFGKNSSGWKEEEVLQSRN
How it was run: as §1

CRX = CRX (Homo sapiens, UniProt O43186 1-299); conditions: protein: recombinant; tags: N-terminal GST; dsDNA, one strand shown
How it was run: as §1

ETV1 = ETV1 (Homo sapiens, UniProt P50549 1-477); conditions: protein: recombinant; tags: N-terminal GST; dsDNA, one strand shown
How it was run: as §1

Chain of HSF1 (Q00613 whole entry): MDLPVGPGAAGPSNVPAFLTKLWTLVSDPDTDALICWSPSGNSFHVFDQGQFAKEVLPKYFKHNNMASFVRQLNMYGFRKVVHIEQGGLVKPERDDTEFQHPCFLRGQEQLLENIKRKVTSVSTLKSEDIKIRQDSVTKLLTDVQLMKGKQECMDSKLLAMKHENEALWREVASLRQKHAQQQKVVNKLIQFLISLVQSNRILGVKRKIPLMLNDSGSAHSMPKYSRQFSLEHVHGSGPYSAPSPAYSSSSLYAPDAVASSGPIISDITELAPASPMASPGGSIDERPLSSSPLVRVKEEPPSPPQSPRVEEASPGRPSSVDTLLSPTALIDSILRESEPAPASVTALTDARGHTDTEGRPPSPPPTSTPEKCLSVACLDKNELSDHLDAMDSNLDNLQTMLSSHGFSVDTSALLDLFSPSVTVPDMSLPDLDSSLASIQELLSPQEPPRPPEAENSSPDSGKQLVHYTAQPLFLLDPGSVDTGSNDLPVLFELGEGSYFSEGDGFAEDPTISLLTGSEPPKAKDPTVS
Chain of ETV1 (P50549 whole entry): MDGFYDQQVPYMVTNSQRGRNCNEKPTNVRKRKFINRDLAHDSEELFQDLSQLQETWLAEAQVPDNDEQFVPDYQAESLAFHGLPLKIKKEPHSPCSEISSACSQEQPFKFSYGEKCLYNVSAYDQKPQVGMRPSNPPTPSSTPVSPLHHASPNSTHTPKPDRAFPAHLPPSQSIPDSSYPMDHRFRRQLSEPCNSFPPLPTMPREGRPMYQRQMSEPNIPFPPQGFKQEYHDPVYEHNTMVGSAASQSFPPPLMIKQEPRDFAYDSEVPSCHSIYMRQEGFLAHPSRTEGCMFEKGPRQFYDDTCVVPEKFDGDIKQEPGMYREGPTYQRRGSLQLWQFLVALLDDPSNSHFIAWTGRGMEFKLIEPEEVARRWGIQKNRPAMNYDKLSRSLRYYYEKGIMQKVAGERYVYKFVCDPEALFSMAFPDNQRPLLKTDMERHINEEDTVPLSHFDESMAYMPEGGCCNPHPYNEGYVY
Chain of ELF1 (P32519 whole entry): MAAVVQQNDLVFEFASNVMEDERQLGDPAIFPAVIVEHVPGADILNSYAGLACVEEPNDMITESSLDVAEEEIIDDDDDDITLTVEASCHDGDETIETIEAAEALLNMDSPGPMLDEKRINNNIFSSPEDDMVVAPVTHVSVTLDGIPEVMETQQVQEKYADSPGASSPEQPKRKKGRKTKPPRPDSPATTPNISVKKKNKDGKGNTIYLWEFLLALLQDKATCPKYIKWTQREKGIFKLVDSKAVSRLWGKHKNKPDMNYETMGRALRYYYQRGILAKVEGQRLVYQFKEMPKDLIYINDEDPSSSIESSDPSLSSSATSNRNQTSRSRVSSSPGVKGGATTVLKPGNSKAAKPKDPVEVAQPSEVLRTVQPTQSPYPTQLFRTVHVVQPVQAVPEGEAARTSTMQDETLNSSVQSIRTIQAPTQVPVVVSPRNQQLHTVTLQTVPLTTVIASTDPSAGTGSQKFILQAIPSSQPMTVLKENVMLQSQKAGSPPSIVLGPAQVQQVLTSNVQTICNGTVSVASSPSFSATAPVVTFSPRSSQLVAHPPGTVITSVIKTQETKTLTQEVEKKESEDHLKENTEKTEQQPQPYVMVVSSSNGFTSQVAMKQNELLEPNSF
Chain of ELF4 (Q99607 whole entry): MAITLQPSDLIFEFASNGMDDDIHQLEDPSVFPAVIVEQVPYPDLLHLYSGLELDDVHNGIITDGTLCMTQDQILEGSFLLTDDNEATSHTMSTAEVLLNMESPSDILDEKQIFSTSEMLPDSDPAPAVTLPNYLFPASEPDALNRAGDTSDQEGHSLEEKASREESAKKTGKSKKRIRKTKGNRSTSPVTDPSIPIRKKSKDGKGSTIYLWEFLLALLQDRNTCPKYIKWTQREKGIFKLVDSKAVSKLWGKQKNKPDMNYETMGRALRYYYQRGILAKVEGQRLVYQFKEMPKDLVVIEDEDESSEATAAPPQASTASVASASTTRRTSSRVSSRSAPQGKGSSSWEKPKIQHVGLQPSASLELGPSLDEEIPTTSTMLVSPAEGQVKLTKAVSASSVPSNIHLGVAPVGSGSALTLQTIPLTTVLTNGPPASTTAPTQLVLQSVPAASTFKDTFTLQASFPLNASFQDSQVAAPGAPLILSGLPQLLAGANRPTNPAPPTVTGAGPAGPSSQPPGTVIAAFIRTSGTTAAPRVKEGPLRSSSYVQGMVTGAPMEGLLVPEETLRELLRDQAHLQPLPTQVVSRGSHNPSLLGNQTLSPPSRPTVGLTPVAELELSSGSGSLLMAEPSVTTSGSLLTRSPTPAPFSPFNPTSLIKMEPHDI
Chain of ETV5 (P41161 whole entry): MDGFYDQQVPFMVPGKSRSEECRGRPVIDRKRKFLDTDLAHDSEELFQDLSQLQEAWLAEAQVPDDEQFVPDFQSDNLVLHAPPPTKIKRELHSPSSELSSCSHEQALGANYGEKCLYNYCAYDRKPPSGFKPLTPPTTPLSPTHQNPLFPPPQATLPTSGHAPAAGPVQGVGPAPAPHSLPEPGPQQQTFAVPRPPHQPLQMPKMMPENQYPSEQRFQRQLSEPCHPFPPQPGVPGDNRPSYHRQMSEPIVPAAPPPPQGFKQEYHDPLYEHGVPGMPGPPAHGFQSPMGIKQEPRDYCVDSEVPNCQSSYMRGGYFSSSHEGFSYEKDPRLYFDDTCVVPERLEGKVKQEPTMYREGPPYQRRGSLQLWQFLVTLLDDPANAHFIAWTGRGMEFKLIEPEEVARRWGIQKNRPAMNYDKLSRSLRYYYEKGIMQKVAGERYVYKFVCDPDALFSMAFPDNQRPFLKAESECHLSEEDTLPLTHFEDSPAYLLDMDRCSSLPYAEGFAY
Chain of CRX (O43186 whole entry): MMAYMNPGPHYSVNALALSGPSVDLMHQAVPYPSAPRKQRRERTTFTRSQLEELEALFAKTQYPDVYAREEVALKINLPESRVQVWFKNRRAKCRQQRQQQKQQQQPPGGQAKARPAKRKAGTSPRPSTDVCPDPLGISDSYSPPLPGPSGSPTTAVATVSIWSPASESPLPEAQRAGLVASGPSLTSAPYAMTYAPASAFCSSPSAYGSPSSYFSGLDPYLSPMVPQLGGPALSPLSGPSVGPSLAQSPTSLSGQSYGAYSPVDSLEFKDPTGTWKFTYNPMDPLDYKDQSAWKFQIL

Sequence: ATACTG
- binding signal (FLI1): 1.1 fold enrichment (6-mer frequency, TF over GST control)
- binding signal (ELK1): 1.09 fold enrichment (6-mer frequency, TF over GST control)
- binding signal (GABPA): 1.16 fold enrichment (6-mer frequency, TF over GST control)
- binding signal (ERG): 1.06 fold enrichment (6-mer frequency, TF over GST control)
- binding signal (ELF1): 1.09 fold enrichment (6-mer frequency, TF over GST control)
- binding signal (EHF): 1.1 fold enrichment (6-mer frequency, TF over GST control)
- binding signal (SPI1): 1.14 fold enrichment (6-mer frequency, TF over GST control)
- binding signal (ELK3): 1.14 fold enrichment (6-mer frequency, TF over GST control)
- binding signal (FEV): 1.04 fold enrichment (6-mer frequency, TF over GST control)
- binding signal (ETV5): 1.15 fold enrichment (6-mer frequency, TF over GST control)
- binding signal (HSF1): 1.06 fold enrichment (6-mer frequency, TF over GST control)
- binding signal (SPIC): 1.06 fold enrichment (6-mer frequency, TF over GST control)
- binding signal (ELF4): 1.16 fold enrichment (6-mer frequency, TF over GST control)
- binding signal (ELK4): 1.29 fold enrichment (6-mer frequency, TF over GST control)
- binding signal (ETV2): 1.32 fold enrichment (6-mer frequency, TF over GST control)
- binding signal (ELF3): 1.18 fold enrichment (6-mer frequency, TF over GST control)
- binding signal (CRX): 1.11 fold enrichment (6-mer frequency, TF over GST control)
- binding signal (ETV1): 1.05 fold enrichment (6-mer frequency, TF over GST control)
